In the supplement of paper PMC7156485:
± gives the standard deviation of the averaged measurements.

system: HCC1569; assay: cell number relative to DMSO (% of DMSO); higher = more cells (less growth inhibition / toxicity); details: concentration: 10 µM; 24 h
How it was run: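 HCC1569 and TDF cells were seeded at 800 per well in 384-well plates in RPMI with 10% FBS and treated with compounds at 10 µM for 24 h at 37 °C, in triplicate. After fixation in 3.7% formaldehyde, cells were stained with a rabbit anti-H1.0 antibody, an AlexaFluor 647 secondary and DAPI, and six fields per well were imaged at ×10. H1.0 nuclear intensity or cell number is given as percent of the plate control, using the median of replicates, with HCC1569 values smoothed for positional effects.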
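Also: TDF denotes transformed human dermal fibroblasts of mesenchymal origin.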

| Structure (SMILES) | cell number |
| --- | --- |
| Cc1ccc(CN2C(=O)S/C(=C\c3ccc(Cl)cc3)C2=O)cc1 | 99.6 |
| C=CC(=O)Nc1cc2c(Nc3ccc(F)c(Cl)c3)ncnc2cc1OCCCN1CCOCC1.Cl.Cl [Canertinib] | 75.8 |
| CC(=O)SCC(Cc1ccccc1)C(=O)NCC(=O)OCc1ccccc1 (stereo unspecified) [Racecadotril] | 103 |
| COc1ccc2[nH]c(I)c(CCNC(C)=O)c2c1 [2-Iodomelatonin] | 100 |
| CCCN(CCC)C(=O)C(CCC(=O)O)NC(=O)c1ccccc1 (stereo unspecified) [Proglumide] | 109 |
| O.O=c1c(O)c(-c2ccc(O)cc2O)oc2cc(O)cc(O)c12 | 104 |
| Cc1cnc(Nc2ccc(N3CCN(C)CC3)cc2)nc1Nc1cccc(S(=O)(=O)NC(C)(C)C)c1 | 31.4 |
| CC(C)(C)c1cc(O)ccc1O [tert-Butylhydroquinone] | 104 |
| O=C(O)c1ccc2ccccc2c1O.OCc1cc(C(O)CNCCCCCCOCCCCc2ccccc2)ccc1O (stereo unspecified) [Salmeterol xinafoate] | 100 |
| CCCC(=O)O[C@]1(C(=O)CO)CC[C@H]2[C@@H]3CCC4=CC(=O)CC[C@]4(C)[C@H]3[C@@H](O)C[C@@]21C [(11beta)-11,21-dihydroxy-3,20-dioxopregn-4-en-17-yl butyrate] | 97.4 |
| CS(=O)c1ccc(-c2nc(-c3ccc(F)cc3)c(-c3ccncc3)[nH]2)cc1.Cl (stereo unspecified) | 88.9 |
| C=CC1(C)CC(=O)C2(O)C(C)(O1)C(OC(C)=O)C(O)C1C(C)(C)CCC(O)C12C (stereo unspecified) [Forskolin] | 89.77 ± 0.53 |
| CCN(CC)CC(=O)Nc1c(C)cccc1C.Cl [Lidocaine hydrochloride] | 97.3 |
| COC(=O)c1ccc2c(c1)nc(NC(=O)c1ccccc1)n2CCCc1ccccc1 | 80.4 |
| Cc1cc(I)ccc1Nc1c(C(=O)NOCC2CC2)cc(F)c(F)c1F | 97.2 |
| CC#CCOC(=O)c1c(C)nc2sc3c(c2c1N)CCC(O)C3 (stereo unspecified) | 87.1 |
| CCCCCCCCCCCCCCC(O)C(O)C(N)CO (stereo unspecified) [Phytosphingosine] | 98.8 |
| CNS(=O)(=O)Cc1ccc2[nH]cc(CCN(C)C)c2c1.O=C(O)CCC(=O)O [Sumatriptan Succinate] | 98 |
| Cc1cc(Nc2nc(-c3ccccc3)nc3ccccc23)n[nH]1 [GSK-3 Inhibitor XIII] | 57 |
| CCCCCCCC/C=C\CCCCCCCC(N)=O [(9Z)-9-octadecenamide] | 102 |
| O=C(O)CCc1nc(-c2ccccc2)c(-c2ccccc2)o1 [Oxaprozin] | 104 |
| COc1cc(CCC(C)=O)ccc1O [Vannilylacetone] | 105 |
| COC(=O)Nc1nc2ccc(C(=O)c3cccs3)cc2[nH]1 [Nocodazole] | 59.5 |
| CC(c1cc2ccccc2s1)N(O)C(N)=O (stereo unspecified) [Zileuton] | 102 |
| Cc1ccc(N(CC2=NCCN2)c2cccc(O)c2)cc1 [Phentolamine] | 107 |
| CN(Cc1cnc2nc(N)nc(N)c2n1)c1ccc(C(=O)NC(CCC(=O)O)C(=O)O)cc1 (stereo unspecified) [Methotrexate] | 81.7 |
